According to PubChem BioAssay (NCI):
About 83,000 compounds went through this panel and 20% of them were active in at least one assay; those are over-represented in the sample as a whole.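 Compound tested at a single concentration for 48 hours in 96-well plates; a percent growth value below 10 was scored as active.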 A number with no mark means an inactive call. Activity calls are given as the source filed them.

Each compound was assayed on SN12C renal (assay: NCI-60 one-dose screen, 48 h (100 = growth as untreated, 0 = no growth, -100 = all killed)). Conditions: 10 µM unless noted.
Compound `CN1C(=O)N(C)C2C1NN=c1s/c(=C\c3ccccc3)c(=O)n12` (stereo unspecified) has a growth of 50.1%. Compound `CCn1c(C)nc2cc(C(N)=O)ccc21` has a growth of 98.1%. In the case of `Cc1ccc(/C=C/c2c(C(=O)/C=C/c3ccc(Cl)cc3)c(C)nc3ccccc23)cc1`, the growth is reported as -49.2% (active). Work on `COc1ccc2[nH]c(O)c(/C=c3/cc4c(c(-c5ccc(F)c(OC)c5)n3)=Nc3ccccc3-4)c2c1` yielded a growth of 88.6%. `O=C(Cc1ccc(F)c(F)c1)Nc1cc(C2(C(F)(F)F)CC2)nn1Cc1ccccc1` was tested, and the growth was 6.15% (active). With `C#CCOc1nc(C)cc(C)c1C#N` the growth was 104%. Compound `O=C1NC(=Nc2ccc(Cl)cc2)S/C1=C\c1cn(-c2ccccc2)nc1-c1ccccc1` has a growth of 79.3%. In the case of `COc1cccc(-c2nn(-c3ccccc3)cc2-c2ccnc(NCCNC(=O)Nc3cccc(C(F)(F)F)c3)c2)c1`, the growth is reported as 28.4%. In the case of `COc1cc2ncn3c(=O)c4c5c(sc4nc3c2cc1OC)CCCC5`, the growth is reported as 109%. `CCN1C(=O)N(CC)C2Nn3c(s/c(=C4\C(=O)N(C)c5ccccc54)c3=O)=NC21` (stereo unspecified) showed a growth of 43.4%. In the case of `Cc1c(C)c2c(c(C)c1OCC(=O)O)CC[C@@](C)(CCC[C@@H](C)CCC[C@@H](C)CCCC(C)C)O2`, the growth is reported as -32.3% [50 µM] (active). `Cc1occc1-c1n[nH]c(=S)n1N1C(=O)CSC1=S` gave a growth of 99.2%. For `COc1ccc2c(c1)O/C(=C/c1ccc(OCC(=O)c3ccccc3)cc1)C2=O`, the growth was 107%. `c1ccc(-c2nc([P+](c3ccccc3)(c3ccccc3)c3ccccc3)c(N3CCOCC3)o2)cc1` was tested, and the growth was 1.32% (active). `Cc1cccc(Cc2cnc(NC(=O)/C=C/c3ccco3)s2)c1` showed a growth of 29.3%. `CCN(CC)CCCC(C)Nc1c2ccc(Cl)cc2nc2ccc(O)cc12` (stereo unspecified) was tested, and the growth was 30.8%. `COC1=CC(=O)C[C@@H](C)[C@]12Oc1c(Cl)c(OC)cc(OC)c1C2=O` gave a growth of 96.5%. `CC1=C(SCCC(=O)OC(C[Se]C2=C(C)C(=O)c3ccccc3C2=O)C(=O)NCCCCCC(=O)OCc2ccccc2)C(=O)c2ccccc2C1=O` (stereo unspecified) showed a growth of 38.4%. Compound `O=c1c2c3c(sc2nc(N/N=C/c2ccc(Br)cc2)n1Cc1ccccc1)CCCC3` has a growth of 78.3%. With `CC(=O)O[C@]1(C(C)=O)CCC2C3C[C@H](C)C4=CC(=O)CC[C@]4(C)C3CC[C@@]21C` (stereo partly specified) the growth was 63.1%. `Nc1ccc2c(c1)c(N)nn2C(=O)Nc1ccc(Cc2ccccc2)cc1` gave a growth of 61.1%. For `Cc1cc(NCc2cc(Nc3ccnc4cc(Cl)ccc34)ccc2F)nc(N2CCSCC2)n1`, the growth was 34.9%. In the case of `CN(C)CCC=C1c2ccccc2C(C)(C)c2ccccc21`, the growth is reported as 71.2%. `COc1ccc(NC(=O)CSc2nc(C)c(C(C)=O)n2-c2ccc([N+](=O)[O-])cc2)cc1` gave a growth of 94.7%. With `COC(=O)c1c2c(c(C)[n+]([O-])c1C)C(=O)C(NCc1ccc(F)cc1)=CC2=O` the growth was -2.05% (active). Work on `Cc1c(C(=O)NC(Cc2ccccc2)C(O)C(=O)NCc2ccc(F)cc2)[nH]c2ccccc2c1=O` (stereo unspecified) yielded a growth of 107%. Work on `COC1=C(OC)C(=O)C(OC)=C(OC)C1=O` yielded a growth of 94.9%. Work on `CCN(CC)Cc1cccc(C(=O)OC)c1` yielded a growth of 105%. `C[C@H](NC(=O)[C@@H]1CSSC[C@@H](NC(=O)c2nc3ccccc3cc2O)C(=O)NCC(=O)N1C)c1ccccc1` was tested, and the growth was -17.7% (active). Compound `O=c1ssc(Cl)c1-c1ccccc1` has a growth of 93.9%. With `O=S(=O)(NCCCNc1cc(-c2c(-c3cccc(O)c3)nc3sccn23)ccn1)c1cccc(Cl)c1` the growth was 27%. `CCOC(=O)/C=C/c1cc2cc(-c3csc4ccccc34)ccc2[nH]1` gave a growth of 91.8%. With `Cn1cc(-c2csc(-c3ccccc3)n2)c2cccnc21` the growth was -58.2% [100 µM] (active). For `O=c1[nH]nc(-c2ccccc2)c2c(-c3ccccc3)onc12`, the growth was 56.3%. `Cc1ccccc1NC(=O)N/C(N)=N/c1nc(-c2cccc([N+](=O)[O-])c2)cs1` gave a growth of 54.8%. `COc1cc2c(cc1-c1c(C)noc1C)ncc1nc(C3CCC(F)(F)CC3)n(C3CCC(OC(F)F)CC3)c12` (stereo unspecified) was tested, and the growth was 76.6%. Compound `N#C/C(=C\c1ccc(Br)cc1)n1nnc2cc(F)c(F)cc21` has a growth of 17%. For `CSc1n(Cc2ccc3ccccc3c2)c(C)c[n+]1Cc1ccc2ccccc2c1`, the growth was -2.22% (active).

Each compound was assayed on UO-31 renal in the same assay as above. Conditions: 10 µM unless noted.
`CN1C(=O)N(C)C2C1NN=c1s/c(=C\c3ccccc3)c(=O)n12` (stereo unspecified) gave a growth of 44.8%. In the case of `CCn1c(C)nc2cc(C(N)=O)ccc21`, the growth is reported as 91.5%. For `Cc1ccc(/C=C/c2c(C(=O)/C=C/c3ccc(Cl)cc3)c(C)nc3ccccc23)cc1`, the growth was -74.7% (active). With `COc1ccc2[nH]c(O)c(/C=c3/cc4c(c(-c5ccc(F)c(OC)c5)n3)=Nc3ccccc3-4)c2c1` the growth was 74.7%. `O=C(Cc1ccc(F)c(F)c1)Nc1cc(C2(C(F)(F)F)CC2)nn1Cc1ccccc1` was tested, and the growth was -3.87% (active). For `C#CCOc1nc(C)cc(C)c1C#N`, the growth was 86.5%. In the case of `O=C1NC(=Nc2ccc(Cl)cc2)S/C1=C\c1cn(-c2ccccc2)nc1-c1ccccc1`, the growth is reported as 87.2%. With `COc1cccc(-c2nn(-c3ccccc3)cc2-c2ccnc(NCCNC(=O)Nc3cccc(C(F)(F)F)c3)c2)c1` the growth was -21.9% (active). `COc1cc2ncn3c(=O)c4c5c(sc4nc3c2cc1OC)CCCC5` gave a growth of 95.7%. Work on `CCN1C(=O)N(CC)C2Nn3c(s/c(=C4\C(=O)N(C)c5ccccc54)c3=O)=NC21` (stereo unspecified) yielded a growth of 48.6%. `Cc1c(C)c2c(c(C)c1OCC(=O)O)CC[C@@](C)(CCC[C@@H](C)CCC[C@@H](C)CCCC(C)C)O2` gave a growth of 32.6% [50 µM]. For `Cc1occc1-c1n[nH]c(=S)n1N1C(=O)CSC1=S`, the growth was 77.6%. In the case of `COc1ccc2c(c1)O/C(=C/c1ccc(OCC(=O)c3ccccc3)cc1)C2=O`, the growth is reported as -29.2% (active). For `c1ccc(-c2nc([P+](c3ccccc3)(c3ccccc3)c3ccccc3)c(N3CCOCC3)o2)cc1`, the growth was 74%. In the case of `Cc1cccc(Cc2cnc(NC(=O)/C=C/c3ccco3)s2)c1`, the growth is reported as 37.3%. `CCN(CC)CCCC(C)Nc1c2ccc(Cl)cc2nc2ccc(O)cc12` (stereo unspecified) showed a growth of 34.4%. `COC1=CC(=O)C[C@@H](C)[C@]12Oc1c(Cl)c(OC)cc(OC)c1C2=O` showed a growth of 82.7%. `CC1=C(SCCC(=O)OC(C[Se]C2=C(C)C(=O)c3ccccc3C2=O)C(=O)NCCCCCC(=O)OCc2ccccc2)C(=O)c2ccccc2C1=O` (stereo unspecified) showed a growth of 25.3%. Work on `O=c1c2c3c(sc2nc(N/N=C/c2ccc(Br)cc2)n1Cc1ccccc1)CCCC3` yielded a growth of 62.3%. `CC(=O)O[C@]1(C(C)=O)CCC2C3C[C@H](C)C4=CC(=O)CC[C@]4(C)C3CC[C@@]21C` (stereo partly specified) gave a growth of 65.6%. `Nc1ccc2c(c1)c(N)nn2C(=O)Nc1ccc(Cc2ccccc2)cc1` gave a growth of 39.3%. In the case of `Cc1cc(NCc2cc(Nc3ccnc4cc(Cl)ccc34)ccc2F)nc(N2CCSCC2)n1`, the growth is reported as -10.2% (active). With `CN(C)CCC=C1c2ccccc2C(C)(C)c2ccccc21` the growth was 58.1%. Compound `COc1ccc(NC(=O)CSc2nc(C)c(C(C)=O)n2-c2ccc([N+](=O)[O-])cc2)cc1` has a growth of 83.6%. `COC(=O)c1c2c(c(C)[n+]([O-])c1C)C(=O)C(NCc1ccc(F)cc1)=CC2=O` was tested, and the growth was 71.9%. In the case of `Cc1c(C(=O)NC(Cc2ccccc2)C(O)C(=O)NCc2ccc(F)cc2)[nH]c2ccccc2c1=O` (stereo unspecified), the growth is reported as 94%. `COC1=C(OC)C(=O)C(OC)=C(OC)C1=O` gave a growth of 81.2%. `CCN(CC)Cc1cccc(C(=O)OC)c1` showed a growth of 103%. Work on `C[C@H](NC(=O)[C@@H]1CSSC[C@@H](NC(=O)c2nc3ccccc3cc2O)C(=O)NCC(=O)N1C)c1ccccc1` yielded a growth of 63.8%. For `O=c1ssc(Cl)c1-c1ccccc1`, the growth was 74.6%. `O=S(=O)(NCCCNc1cc(-c2c(-c3cccc(O)c3)nc3sccn23)ccn1)c1cccc(Cl)c1` was tested, and the growth was 31.5%. `CCOC(=O)/C=C/c1cc2cc(-c3csc4ccccc34)ccc2[nH]1` showed a growth of 36.2%. In the case of `Cn1cc(-c2csc(-c3ccccc3)n2)c2cccnc21`, the growth is reported as -28.7% [100 µM] (active). `O=c1[nH]nc(-c2ccccc2)c2c(-c3ccccc3)onc12` was tested, and the growth was 16.9%. `Cc1ccccc1NC(=O)N/C(N)=N/c1nc(-c2cccc([N+](=O)[O-])c2)cs1` was tested, and the growth was 58.1%. `COc1cc2c(cc1-c1c(C)noc1C)ncc1nc(C3CCC(F)(F)CC3)n(C3CCC(OC(F)F)CC3)c12` (stereo unspecified) showed a growth of 18.2%. For `N#C/C(=C\c1ccc(Br)cc1)n1nnc2cc(F)c(F)cc21`, the growth was 33.9%. For `CSc1n(Cc2ccc3ccccc3c2)c(C)c[n+]1Cc1ccc2ccccc2c1`, the growth was 72.4%.
